# BoNT F protease – inhibitors of Botulinum neurotoxin F light chain protease | Multiplex microsphere protease cleavage assay, flow cytometry | inhibition, % at 10 µM | hit rate 0.22% among 360,000 | AID 588497; in the data active means inhibition above about 35%, passing the limit was not always enough; inconclusive means no clear call, values can overlap the other calls; further: plate controls were buffer without enzyme for full effect and enzyme alone for no effect
# GDH-TPI inh – GDH-TPI coupled enzyme inhibition counter-screen | GDH-TPI coupled enzyme counterscreen, NADH absorbance | inhibition, % at 4.8 µM | hit rate 1.2% among 360,000 | AID 588335; in the data active means inhibition above about 30%;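 further: 0% = DMSO wells and 100% = wells lacking the enzyme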
# Anthrax LF prot – inhibitors of Bacillus anthracis lethal factor protease; inhibition, % at 10 µM; hit rate 0.12% among 360,000; P15917; AID 588501; multiplex microsphere protease cleavage assay, LF; further: plate controls were buffer without enzyme for full effect and enzyme alone for no effect
# Autofluor counter – counter-screen for toxin protease inhibitors: compound fluorescence; hit rate 3.1% among 360,000; compound autofluorescence counterscreen, microsphere flow cytometry; hits give high values; AID 624483; fluorescence intensity (test concentration not listed); in the data active means fluorescence intensity above about 16000; inconclusive means no clear call, values can overlap the other calls
# Mtb FBA inh – Mtb fructose-bisphosphate aldolase inhibition | P9WQA3 | purified M. tuberculosis FBA, fluorescence read-out | inhibition, % at 1 µM | hit rate 2.3% among 360,000; in the data active means inhibition above about 27%;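 further: 0% = vehicle and 100% = reference inhibitor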
# Target sequence (P9WQA3 whole entry, looked up): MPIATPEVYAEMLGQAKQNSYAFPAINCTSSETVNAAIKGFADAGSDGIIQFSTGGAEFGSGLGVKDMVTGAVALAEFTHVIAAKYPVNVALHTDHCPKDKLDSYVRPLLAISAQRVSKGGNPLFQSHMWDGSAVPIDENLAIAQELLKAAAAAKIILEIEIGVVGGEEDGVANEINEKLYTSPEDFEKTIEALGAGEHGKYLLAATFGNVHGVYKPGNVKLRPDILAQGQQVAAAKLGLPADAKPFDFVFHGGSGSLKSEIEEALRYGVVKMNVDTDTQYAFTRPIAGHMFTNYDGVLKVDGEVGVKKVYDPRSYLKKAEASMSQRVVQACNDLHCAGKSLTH
# BoNT A protease – blocks Botulinum neurotoxin A light chain protease. multiplex microsphere protease substrate cleavage, flow cytometry. inhibition, % at 10 µM. hit rate 0.17% among 360,000. AID 588499; further: plate controls were buffer without enzyme for full effect and enzyme alone for no effect
# Numbers without * were called inactive; ? = inconclusive; . = not tested or not shown. The list is not random: actives were taken first. Their share in the collection is about 6.6%. Unless noted, no stated cut-off is given here; in the data, active means inhibition above about 30%; inconclusive means no clear call, values can overlap the other calls; inactive means below that.
SMILES,BoNT F protease,GDH-TPI inh,Anthrax LF prot,Autofluor counter,Mtb FBA inh,BoNT A protease
CCCCn1c(NCc2cccs2)nc2ccccc21,-7,3,-2,4608,-1,-2
Cc1cc(C)n(-c2ncc3c(n2)N(CCO)CCOC3=O)n1,35*,4,4,3742,5,2
Nc1cc(S(=O)(=O)O)cc2ccc(S(=O)(=O)O)cc12,-3,1,-7,3950,115*,0
COCCn1c(=N)c(C(=O)NCCc2ccccc2)cc2c(=O)n3cccc(C)c3nc21,9,-2,-1,3116,117*,0
c1ccc(-c2cnc(-c3ccccc3)nc2)cc1,12,5,5,7478,3,?
CCCCC(=O)Nc1ccc(C(=O)NNC(=S)NC(=O)c2ccco2)cc1,-7,44*,4,4505,-1,-1
O=C(O)CSCC(=O)Nc1ccccc1,-2,-1,-1,16554*,2,-2
Cc1ccc(S(=O)(=O)N2CCC(C(=O)NCCCN3CCCCCC3)CC2)cc1,-10,-2,-2,24422*,0,2
Nc1ncc(-c2ccc([N+](=O)[O-])cc2)cn1,-5,54*,0,7589,-1,1
COC(=O)COc1ccc(S(=O)(=O)Nc2ccc(C(N)=O)cc2)cc1,3,3,8,4230,-1,1
COc1ccc(CCNC(=O)c2ccc(CS(=O)(=O)Cc3ccc(C)cc3)o2)cc1OC,-3,6,-2,3711,-2,0
CCOC(=O)c1ccccc1OCc1cc(/C=N/NC(=O)c2ccncc2)ccc1OC,.,38*,.,.,3,.
Cc1ccc2nc(C3CCN(CC(=O)N4CCCCCC4)CC3)[nH]c2c1,0,-9,4,23345*,-1,0
CCN(CC)Cc1c(O)ccc2c(=O)c(-c3ccccc3OC)coc12,?,15,7,4020,116*,-3
O=C(O)c1cc(N/N=C/c2ccc(N3CCOCC3)cc2)ccc1Cl,-8,69*,2,3314,2,0
CCC(CC)C(=O)N(C)c1c(C)nc2c(OCCOc3ccc(F)cc3)cccn12,6,-4,-3,3654,-2,0
Cc1c(C(=O)O)oc2c1ccc1ccccc12,?,-3,-2,3635,6,1
CN(c1ccccc1C(=O)O)S(=O)(=O)c1ccc2c3c(cccc13)C(=O)N2,-13,1,-1,3386,4,-2
CCOC(=O)[C@]12CCC=C1N(Cc1ccco1)C(=O)[C@H](CC(=O)NCCC(C)C)C2,-1,.,-3,5989,.,0
O=[N+]([O-])c1ccc(C2=Nn3cnnc3SC2)cc1,.,8,.,.,-1,.
Cc1c(Cl)c([N+](=O)[O-])nn1CC(=O)NC12CC3CC(CC(C3)C1)C2,0,-3,0,6150,3,1
CCOc1cc(/C=C(/C#N)c2nc3ccccc3[nH]2)ccc1OCc1ccc(C(=O)O)o1,2,22,1,9907,2,1
O=C(CNC(=O)c1ccc(N2CCCC2=O)cc1)Nc1ccc(F)c(F)c1F,-2,10,-7,2762,1,0
Cc1cccc(NC(=S)NN(Cc2ccccc2)c2ccccc2)c1C,14,1,-4,4523,2,0
Cc1ccc(CSc2nc3c(c(=O)[nH]2)C(c2ccncc2)C2=C(CCCC2=O)N3)cc1 (stereo unspecified),?,7,-5,?,21,?
Cn1cc(CN2CCC(C(=O)NC(c3ccc(-c4ccccc4)cc3)c3cnccn3)CC2)c2ccccc21 (stereo unspecified),-20,1,1,3976,3,-1
CCN(CC)C(=O)Cn1cc(S(=O)(=O)CC(=O)Nc2ccc(F)cc2)c2ccccc21,?,6,?,?,1,?
COc1ccc(OC)c(-c2cc(C(=O)Nc3cc(C)n(Cc4ccc(Cl)cc4)n3)no2)c1,-3,1,-7,23480*,1,-2
CCc1cc2c(=O)c(-c3nc(C)cs3)coc2cc1OC(C)C(=O)NCCO (stereo unspecified),-7,3,0,2125,2,-1
CC(=O)c1cccc(S(=O)(=O)N(CCCO)Cc2cc3ccc(C)cc3[nH]c2=O)c1,-7,11,0,24495*,-3,-6

# Screening data as filed in PubChem BioAssay.
